# Rows were chosen to be rich in hits. Some 0.69% of all compounds tested hit in one or more screens of this group.
# TCR activator – Activators of T cell receptors: qHTS campaign; primary human leukocytes, anti-CD3, IL-2 HTRF, 48 h; Potency, µM (series often up to 9.22 µM), for inactives: at the top dose activation of IL-2 secretion, usual class: activators; 330,000 tested, under 10 active; AID 504894, 2011; further: % of control where 0% means no effect
#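 48 hr co-incubation of compounds, a-CD3 beads and primary human leukocytes; IL-2 quantified homogeneously by HTRF with anti-IL-2 K and d2 conjugates.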
# IL2 activator – qHTS of IL-2 Activators; IL-2 activation reporter assay, cell-based qHTS; stimulated with anti-CD3/CD4/CD28 beads; in transgenic mouse T cells; activation, % (series mostly up to about 46 µM); 360,000 tested, 0.065% active; in the data active means activation above about 50%; inconclusive means mostly about 30% to 49%; further: 0% is about no effect
#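 Unstimulated transgenic mouse T cells, 750 per well, received compound and, after 60 minutes, anti-CD3/anti-CD4 bead plus anti-CD28 stimulation. EGFP and DsRed were quantified after 18 hours.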
# PKM2 activator – qHTS Assay for Activators of Human Muscle isoform 2 Pyruvate Kinase. Potency, µM (highest dose often 57.5 µM), for the others: top-dose activation, hits mostly activators. 260,000 tested, 0.34% active. purified PKM2, Kinase-Glo ATP luminescence, activation; response scale: 0% is enzyme alone, no compound; further: potency means the concentration at half of the fitted maximal effect; on the % scale 0 is the no-effect control and ±100 the full control effect; nearly all actives have a fitted effect of over 55% in size
#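 Purified hPK-M2 (>95% pure) converted ADP (0.1 mM final) to ATP with 0.5 mM PEP in 50 mM imidazole pH7.2, KCl, MgCl2, Tween 20, BSA; 1 h at room temperature. ATP detected by Kinase-Glo luminescence.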
# AT treatment – qHTS Assay for Identifying a Potential Treatment of Ataxia-Telangiectasia; F2112 A-T fibroblasts, KAP-1 phosphorylation AlphaLISA; neocarzinostatin DNA damage 30 min before lysis; Potency, µM (top dose mostly 57.5 µM), without a hit: at the top dose activation, usual class: activators; 320,000 tested, 0.19% active; further: potency means the concentration at half of the fitted maximal effect; % of control where 0% means no effect; nearly all actives have a fitted effect of over 45% in size
#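 ATM-like activity read as KAP-1 phosphorylation via AlphaLISA donor/acceptor antibody pairs after lysis and 6 hr at 25C. Cells were ATM-null patient fibroblasts (F2112, hTERT), dosed 60 min, then exposed to the DSB inducer NCS for 30 min.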
# Tb PFK inh – qHTS Assay to Find Inhibitors of T. brucei phosphofructokinase | T. brucei PFK, ADP-Glo luminescence | Potency, µM (doses to about 57.5 µM), without a hit: at the top dose activity, negative = inhibition, actives largely listed as inhibitors | 330,000 tested, 0.17% active | AID 485367, 2010;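 further: potency means the concentration at half of the fitted maximal effect; 0% = uninhibited 1x PFK enzyme wells and -100% = no-enzyme wells; nearly all actives have a fitted effect of over 60% in size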
# Target sequence (O15648 whole entry, looked up): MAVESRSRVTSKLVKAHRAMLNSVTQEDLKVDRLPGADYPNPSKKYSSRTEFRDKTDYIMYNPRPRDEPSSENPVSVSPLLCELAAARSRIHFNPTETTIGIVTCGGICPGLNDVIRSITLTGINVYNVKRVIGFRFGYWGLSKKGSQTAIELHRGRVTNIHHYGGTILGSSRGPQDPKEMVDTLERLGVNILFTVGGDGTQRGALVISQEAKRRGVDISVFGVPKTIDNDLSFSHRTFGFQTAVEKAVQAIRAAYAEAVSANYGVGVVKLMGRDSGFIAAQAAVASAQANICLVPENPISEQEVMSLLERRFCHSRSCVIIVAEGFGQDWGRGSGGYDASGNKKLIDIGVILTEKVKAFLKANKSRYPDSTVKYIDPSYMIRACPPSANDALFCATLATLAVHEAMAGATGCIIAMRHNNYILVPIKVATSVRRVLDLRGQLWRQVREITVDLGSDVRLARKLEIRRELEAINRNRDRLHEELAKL
#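 In TEA buffer at pH 8.0 with 5 mM MgCl2, enzyme (1.25 nM) converted F6P (0.5 mM) and ATP (0.1 mM) for 45 min at room temperature. ADP product was read by luciferase luminescence.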
# a7 integrin act – qHTS for Activators of Integrin-Mediated Alleviation for Muscular Dystrophy. alpha7betagal myoblasts, beta-gal FDG fluorescence, 48 h. Potency, µM (top dose mostly 38.3 µM), for the others: at the top dose activation, most hits filed as activators. 350,000 tested, 0.064% active. AID 624291, 2012;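 further: potency means the concentration at half of the fitted maximal effect; 100% = response of the positive control SU9516; nearly all actives have a fitted effect of over 60% in size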
#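 Alpha7betagal+/- myoblasts (passage 13) were plated 16-24 hr, then exposed to compounds (1:260 dilution of DMSO stock) for 48 hours at 37C. After MPER lysis, β-galactosidase reporter activity was read as FDG fluorescence (ex 480/em 540) after 30 minutes.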
# Numbers without * were called inactive; ? = inconclusive; . = not tested or not shown; [ ] = remark or other dose. Unless noted, the call rests on the fitted dose curve; in most records, active means well fitted curve in the direction sought with a large enough effect; inconclusive means small, poorly fitted or top-dose-only effect, or another doubt; inactive means no such curve, though single readings can be large; an effect the other way counts as inactive or inconclusive.
SMILES,TCR activator,IL2 activator,PKM2 activator,AT treatment,Tb PFK inh,a7 integrin act
CC(C)NC(=O)[C@@H]1C[C@H]1[C@@H](NC(=O)OCc1ccccc1)c1ccccc1,.,.,-1%,.,.,.
COC(=O)C(C(=O)OC)C1c2ccccc2C=C(C)N1C(=O)OC (configuration not stated),.,.,-5%[11.5 µM],.,.,.
O=[N+]([O-])c1cc(S(=O)(=O)N2CCCC2)ccc1NCCc1ccccc1,-8%[46.1 µM],1,3.2µM*,-3%,0%,12%
CCCCNc1nc(C)nc2c1nc(-c1ccccc1)n2CCCN1CCCCC1C (configuration not stated),.,.,-3%,.,.,.
N#CCc1ccc(NS(=O)(=O)c2cccs2)cc1,-3%,-2,18µM*,13%,4%,3%
COc1cccc(NC(=O)CSc2nc3n[nH]c(C)c3c(=N)n2-c2cccc(OC)c2)c1,4%,0,25µM*,2%,1%,-15%
S=C1NC[C@H](c2ccccc2)N1CCCCC1CCCCC1,-3%,0,-3%,35µM*,-1%,-1%
Cc1ccc(S(=O)(=O)N2CCN(S(=O)(=O)c3ccc4c(c3)OCCO4)CC2)cc1,-15%,0,?,-10%,-3%,7%
O=C(Nc1ccc(Oc2ccsc2C(=O)O)cc1)c1ccccc1,7%,0,.,50%,-17%,44%
COc1ccc(CNC(=O)N2CCN(S(=O)(=O)c3ccc(C)cc3C)CC2)cc1,5%,-3,4.5µM*,-1%,-1%,-10%
O=C(NCCc1ccccc1)C1CCC(=O)N1C1CCCC1 (configuration not stated),2%,-4,.,-7%,1%,10µM*
Cc1ccc2[nH]c(=O)c(C(c3nnnn3C(C)(C)C)N3CCN(C(=O)c4ccco4)CC3)cc2c1 (configuration not stated),-28%,-1,25µM*,1%,-2%,4%
CCN(CC)CCn1c(-c2ccccc2)nc2c(NCCOC)nc(C)nc21,.,.,-2%,.,.,.
CCOc1ccc(OCCCCn2cnc3ccccc3c2=O)cc1,2%,-2,1%,0%,-1%,?
O=S(=O)(NCCOc1ccc(F)cc1)c1ccc2c(c1)OCCO2,-8%,0,9%,4%,-1%,-11%
CC1CCCC(C)N1CCCNC(=O)Cn1ncc2c3ccccc3n(C)c2c1=O (configuration not stated),-5%,-2,.,7.1µM*,1%,0%
CCCN1CCN(C(=O)Cn2cnc3ccc(S(=O)(=O)N4CCC(C)CC4)cc3c2=O)CC1,-2%,0,-1%,0%,-1%,-9%
Nc1nc(SCC(=O)Nc2ccc([N+](=O)[O-])cc2Br)n[nH]1,-5%[46.1 µM],2,3.2µM*,2%,2%,-38%
Cc1ccc2c(c1)C(c1ccccc1)N(C(=O)c1ccc(Br)o1)CC(=O)N2 (configuration not stated),0%,-2,5%,15%,1%,6%
COc1cc(S(=O)(=O)Nc2ccc(C)cc2)ccc1N=Cc1c(C)[nH]n(-c2ccc(C)cc2)c1=O,5%[46.1 µM],21,-32%,-1%,-1%,19%
Cc1cc(CNC(=O)[C@H](C)[C@H]2C[C@]2(C)[C@H](NC(=O)OCc2ccccc2)c2ccccc2)nn1C,.,.,3%,.,.,.
COC(=O)[C@@]1(Cc2ccc(F)cc2)[C@H]2c3cc(C(=O)N4CCCC4)n(CCc4c[nH]c5cc(F)ccc45)c3C[C@H]2CN1C(=O)c1ccccc1,.,.,1%,.,.,.
O=C(CCc1ccccc1)Nc1nc2n(n1)C(c1ccccc1)CC(=O)N2 (configuration not stated),5%,0,-15%,32µM*,4%,-1%
O=C(NNC(=O)c1cccc(Br)c1)Nc1ccc(Cl)cc1,-2%,-1,1%,28µM*,-1%,10%
CC(C)(C)OC(=O)NCCCC[C@H](NC(=O)c1nc[nH]c1C(=O)N[C@@H](CCCCNC(=O)OC(C)(C)C)C(=O)OC(C)(C)C)C(=O)OC(C)(C)C,-1%,-1,-1%,22µM*,-21%,-9%
SMILES,TCR activator,IL2 activator,PKM2 activator,AT treatment,Tb PFK inh,a7 integrin act
CC1C(c2ccccc2)N(C)C(c2ccccc2)CC1(O)c1ccccc1 (configuration not stated),-1%,-3,2%,10µM*,7%,-29%
COCC1C2CC[C@H]3C(OCc4ccc(F)cc4C(F)(F)F)OC[C@]4(C)[C@H]3C2=C(CN4C(=O)OC(C)(C)C)[C@H](C)C1COC (some centres not stated),.,.,2%,.,.,.
O=C(NC1CC1)C1=C[C@H](c2csc3ccccc23)C[C@H](OCCCCO)O1,-2%,0,7%,-21%,2%,7%
C=CCN1c2ccccc2[C@]23C[C@@H](C(=O)OC)N(C(C)=O)C2=NC(C(=O)OC)=C(C(=O)OC)[C@H]13,-1%,0,-3%[11.5 µM],13µM*,0%,-11%
CCOC(=O)CCCNC(=O)N1CCc2nc(-c3ccc(OC)cc3C)c3c(c2C1)CO[C@@H](c1ccccc1)C3,.,.,-8%[11.5 µM],.,.,.
CCCN1C(=O)S/C(=C\c2ccc(N3CCOCC3)o2)C1=O,-5%,1,3.5µM*,-13%,?,-73%
CCC[C@@H]1CCCC/C=C\CCCC(=O)OCCN1C(=O)OC(C)(C)C,6%,0,.,25µM*,6%,-2%
COC(=O)c1ccc(C(NC(=O)OCc2ccccc2)/C(=C/[C@@H](C)C(=O)N(C)Cc2cccnc2)c2cccnc2)cc1 (some centres not stated),.,.,0%,.,.,.
Cc1ncc(CO)c2cc(S(=O)(=O)c3ccc(F)cc3)c(=O)oc12,1%[46.1 µM],4,-6%,-1%,28%,26%
COC(=O)[C@]1(C)N[C@H](CN(C)S(=O)(=O)c2ccc(-c3ccccc3)cc2)[C@@H]2C(=O)N(C)C(=O)[C@@H]21,6%,1,.,23%,7%,-5%
Cc1ccc(-c2cn3nc(-c4ccccc4)c(-c4ccccc4)nc3n2)cc1,-6%,1,17%,28µM*,-9%,-7%
Nc1c(C(=O)Nc2nccs2)sc2nc(-c3cccs3)cc(C(F)(F)F)c12,-3%,104*,6%,17%,19%,-4%
CCC1=Nc2cc(C(=O)NCc3ccco3)ccc2Sc2ccccc21,-3%[46.1 µM],-4,18µM*,-13%,-1%,13%
Cc1ccc2oc(C(=O)N(C)Cc3ccon3)c(C)c2c1,3%,3,.,-3%,-5%,9%
CCCCC(C(=O)NC1CCCC1)N(C(=O)c1snc(C(N)=O)c1N)c1ccc(C)cc1 (configuration not stated),1%,-1,1%,1%,-1%,10µM*
O=C(OCCOc1cccc(Cl)c1)c1ccc2ncsc2c1,-7%,-1,16µM*,3%,-1%,4%
COC(=O)C1=NNC2(C)C(=O)N(c3ccc(C)cc3)C(=O)C12 (configuration not stated),-1%,0,0%,-1%,-12%,10µM*
CCC(C)Sc1cccc(-c2nc3ccccn3c2NCc2ccccc2)c1 (configuration not stated),-5%,-3,.,17%,5%,-22%
CC[n+]1c(C)cc2c(sc3ccccc32)c1C,-3%,0,-13%,3%,4%,0%
O=C(O)C(O)c1ccco1 (configuration not stated),-11%[46.1 µM],-3,?,0%,4.8µM*,-17%

# Assay outcomes deposited in PubChem by National Center for Advancing Translational Sciences (NCATS).
